PLAP activator – human PLAP activation | AID 696 | activation fold at 20 µM | purified PLAP enzyme, luminescent substrate read-out; active compounds read high | hit rate 1.2% among 96,000; in the data active = activation fold above about 2
CYP2C19 inhib – human CYP2C19 inhibition. hit rate 21% among 96,000. CYP2C19 Supersomes, luciferin-H EGE luminescence, 30 min. AID 778. inhibition, % at 5 µM. P33261;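 active = CYP2C19 inhibition above a set limit at 5 µM in the primary screen, cut at about 50% in these data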;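 note: plate controls were negative control wells for no effect and 2.5 mM tranylcypromine positive control for full effect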
Target sequence (P33261 whole entry, looked up): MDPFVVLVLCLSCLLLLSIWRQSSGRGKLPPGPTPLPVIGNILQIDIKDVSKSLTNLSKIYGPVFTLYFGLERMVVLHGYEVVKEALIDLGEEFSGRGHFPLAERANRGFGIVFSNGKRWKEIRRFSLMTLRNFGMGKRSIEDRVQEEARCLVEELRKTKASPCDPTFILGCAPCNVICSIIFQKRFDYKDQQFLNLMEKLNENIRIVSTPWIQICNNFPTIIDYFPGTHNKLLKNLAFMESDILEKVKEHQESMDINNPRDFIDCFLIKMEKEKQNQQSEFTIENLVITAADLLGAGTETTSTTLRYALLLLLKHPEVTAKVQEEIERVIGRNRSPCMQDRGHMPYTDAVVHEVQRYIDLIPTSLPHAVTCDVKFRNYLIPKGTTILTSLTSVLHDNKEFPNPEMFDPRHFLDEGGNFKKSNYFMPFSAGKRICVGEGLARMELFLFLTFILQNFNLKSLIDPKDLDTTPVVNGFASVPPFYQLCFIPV
CYP2C9 activ – activators of human CYP2C9 | activation factor at 5 µM | P11712 | hit rate 1.4% among 96,000 | AID 1024 | recombinant CYP2C9, luciferin-H conversion, luminescence; active compounds read high; factor 1 = untreated enzyme, 0 = blocked;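 active = activation factor of 2 or more for CYP2C9 at a 5 µM dose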;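 note: 0 = sulfaphenazole-blocked wells and 1 = vehicle-only wells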
CYP2C19 activ – cytochrome P450 2C19 (human) activation; P33261; recombinant CYP2C19, luciferin-H EGE luminescence; active compounds read high; 0 = fully inhibited enzyme, 1 = untreated enzyme; activation factor at 5 µM; 96,000 tested, under 10 active; AID 1025;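 active = activation factor of at least 2 at 5 µM in the primary screen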;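 note: 0 = wells with 2.5 mM tranylcypromine and 1 = vehicle-only wells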
CYP2C9 inhib – human CYP2C9 inhibition; P11712; CYP2C9 Supersomes, luciferin-H conversion, luminescence; inhibition, % at 5 µM; hit rate 20% among 96,000; AID 777;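 active = blocking of liver enzyme CYP2C9 beyond about 50% at 5 µM, limit read from the data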
An asterisk follows results filed as active; . = no result shown. Rows were chosen to be rich in hits. Some 31% of all compounds tested hit in one or more screens of this group.

SMILES	PLAP activator	CYP2C19 inhib	CYP2C9 activ	CYP2C19 activ	CYP2C9 inhib
Cc1ccc(C2CCN(C(=O)Nc3ccccc3)C2)cc1 (stereo not given)	0.7	60.5*	0.7	0.4	30.5
COc1ccccc1NC(=O)c1ccc(Br)o1	1.1	33.2	2.4*	0.7	-137.6
CCOc1ccc(C(=O)Nc2ccccc2N2CCOCC2)cc1	1	17.7	1	0.8	-1.3
CCOC(=O)c1c(N)sc2c1CCSC2	0.9	11.2	0.8	0.9	15.5
COc1ccccc1C(=O)N1CCN(CCc2ccccc2)CC1	1.4	61.1*	0.5	0.4	48.8
CCOC(=O)CCc1c(C)nc(SCCN2CCCC2)c(C#N)c1C	1.5	30.4	0.6	0.7	36.4
CCOC(=O)N1CCN(C2CC(=O)N(c3ccc(Oc4ccccc4)cc3)C2=O)CC1 (stereo not given)	1.8	-11.9	0.9	1.1	8.9
Cc1c(NC(=O)c2ccc(COc3ccc4ccccc4c3)o2)c(=O)n(-c2ccccc2)n1C	1.6	0.0	1	1	4.8
COc1c(C)cc(S(=O)(=O)N2CCCC2)c(C)c1C	1	96.1*	1.6	0	-64.0
CNC(=S)N(Cc1ccc(OC)cc1)C1CC(=O)N(c2ccc(Cl)cc2)C1=O (stereo not given)	1	62.8*	0.7	0.4	30.4
COc1cc(OC)c(C2=NOC(C(=O)NCc3ccc4c(c3)OCO4)C2)cc1Cl (stereo not given)	0.8	92.9*	1.2	0.1	-15.9
COc1cccc(N(CC(=O)NCCSc2ccccc2)S(C)(=O)=O)c1	0.9	93.4*	0.4	0.1	56.0*
COCCN1C(=O)c2ccc(C(=O)Nc3nccs3)cc2C1=O	0.9	7.4	1	0.9	-0.3
Cc1nc(-n2ncc(C#N)c2N)c2c3c(sc2n1)CCC3	0.8	-3.0	0.9	1	6.1
CN(C)c1oc(-c2ccccc2Cl)nc1C#N	1	61.8*	2.8*	0.4	-179.3
O=C(NCc1ccc2c(c1)OCO2)C1CC(c2ccc(Cl)cc2)=NO1 (stereo not given)	0.9	25.7	1	0.7	-0.2
Cc1nonc1NC(=O)c1ccc(Cl)c(S(=O)(=O)N2CCCCC2)c1	1.1	68.1*	1.2	0.3	-17.9
Cc1ccc(S(=O)(=O)Cn2nnnc2CN2CCCC3(CCCCC3)C2)cc1	1.2	93.2*	0.2	0.1	83.0*
c1cc2ccc3ccc(-n4cnnn4)c4ccc(c1)c2c34	1.2	42.4	1.4	0.6	-35.1
COc1ccc(Nc2nnc(SCc3cc(=O)n4ccsc4n3)s2)cc1	1.2	48.6	0.6	0.5	41.0
O=C(Nc1ncnc2sc3c(c12)CCCCC3)c1ccc(F)cc1	1.3	37.9	0.6	0.6	41.7
COCCn1nnnc1C(c1cccc(OC)c1OC)N1CCN(C2CCCCC2)CC1 (stereo not given)	1.7	2.4	0.9	1	12.4
O=C(c1cc2nc(-c3cccs3)cc(C(F)(F)Cl)n2n1)N1CCCc2ccccc21	1.5	32.0	0.1	0.7	89.3*
Cc1ccc(S(=O)(=O)/C(C#N)=C/c2c[nH]c3ccccc23)cc1	1	-13.1	2.1*	1.1	-106.5
COc1cc(S(=O)(=O)N2CCOCC2)ccc1NC(=O)c1cc2c(s1)CCC2	1.6	46.4	0.3	0.5	68.2*
SMILES	PLAP activator	CYP2C19 inhib	CYP2C9 activ	CYP2C19 activ	CYP2C9 inhib
CCOc1ccc(-c2[nH]ncc2Oc2ccccc2OC)c(O)c1	.	99.3*	0	0	98.3*
Cc1ccccc1OCc1nc2ccc(S(=O)(=O)N3CCOCC3)cc2[nH]1	1.8	-7.7	0.7	1.1	27.2
O=C(Cn1c(=O)c2c(ncn2Cc2ccccc2)n(Cc2ccccc2)c1=O)N1CCc2ccccc21	1.6	42.3	0.7	0.6	27.4
CCC(=O)Nc1ccc(-c2nnc(SCC(=O)Nc3nccs3)n2C)cc1	1.1	7.3	0.9	0.9	14.9
O=C(CSc1ncn[nH]1)c1ccc2c(c1)OCO2	1	8.0	1.2	0.9	-18.3
COc1ccccc1-n1c(SCC(=O)N2CCCC2)nc2cccnc21	1.1	-8.0	1.1	1.1	-5.6
Cc1csc(NC(=O)C2COc3ccccc3O2)n1 (stereo not given)	1.2	83.4*	0.5	0.2	48.1
CCOC(=O)C1CCN(C(=O)c2ccccc2Oc2ccccc2)CC1	1.5	84.7*	0.1	0.2	91.7*
CC(=O)NCCn1c(SCC(=O)NCc2ccco2)nc2ccccc2c1=O	1	85.0*	1.2	0.2	-15.1
COC(=O)c1cc(OC)c(OCc2cc(C(=O)OC)oc2C)c(OC)c1	0.8	52.5*	0.8	0.5	22.3
COc1ccc(N2CCN(c3oc(COc4ccccc4Cl)nc3C#N)CC2)cc1	1.2	38.5	0.4	0.6	56.5*
O=C(c1ccc(CN2CCOCC2)cc1)N1CCN(c2cccc(Cl)c2)CC1	1.7	12.8	0.8	0.9	21.5
CN(C)C(=O)N1CCCC(C(=O)NCc2ccccc2)C1 (stereo not given)	1	57.0*	1	0.4	-0.4
CC1CCCN(c2nc3c(c(=O)n(C)c(=O)n3C)n2CCSc2nc3ccccc3o2)C1 (stereo not given)	1.3	36.1	0.5	0.6	51.2*
Cc1cc(C)n2nc(SCC(=O)c3ccc[nH]3)nc2n1	1.5	30.5	0.5	0.7	54.6*
CCC(C)NC(=O)C1CCN(S(=O)(=O)c2cccs2)CC1 (stereo not given)	1.3	4.8	0.5	1	52.1*
O=C(C1CCN(c2nnnn2-c2ccccc2)CC1)N1CCN(c2ccccc2)CC1	0.9	17.1	0.8	0.8	23.9
Cc1ccc2c(c1)N(CCCC(=O)NCC1COc3ccccc3O1)C(=O)CO2 (stereo not given)	1.4	39.3	0.6	0.6	37.9
O=C(NCc1cccnc1)c1cc(-c2cccs2)on1	1	17.0	0.8	0.8	19.6
O=C(Nc1ccc(Br)c(Cl)c1)C1CC1	1	25.5	0.9	0.7	7.9
CCOC(=O)c1nc(-c2ccccc2)oc1N(C)C	1	-9.8	1.2	1.1	-23.0
CCOC(=O)/C(=C\c1cccnc1)C(=O)c1cc(C(C)=O)c(Nc2ccccc2)s1	1.4	65.0*	0	0.3	99.8*
CCN(CC)c1nc(OC)nc(-n2nnc(C(C)=O)c2C)n1	1.1	-5.7	1.1	1.1	-10.0
CCc1noc(C)c1C(=O)Nc1sc(C(=O)N(C)C)c(C)c1C(=O)OC	1.4	46.3	0.4	0.5	59.6*
CC(C)CCNC(=O)C1CCN(C(=O)N(C)C)CC1	1	6.5	1.1	0.9	-12.5
CSc1n[nH]c(-c2sccc2OCc2ccc(C)cc2)n1	1	82.9*	0.4	0.2	57.5*
Cc1nn(-c2ccccc2)c2sc(C(=O)NC3CC3)cc12	1	-3.2	0.5	1	50.9*
Cc1ccc(S(=O)(=O)CCc2nnc(NC(=O)c3cnccn3)s2)cc1	1.2	-13.2	0.5	1.1	51.1*
O=C(Cn1c(C(=O)NCc2ccco2)cc2sccc21)c1ccccc1	1	29.3	0.6	0.7	39.0
O=C(c1coc(=O)c2ccccc12)N1CCN(Cc2ccccc2)CC1	1.2	55.1*	1.3	0.4	-30.0
